Results reported in PubChem BioAssay (Tox21).
“And” between values parts separate entries of the source, which are not always exact repeats. Identical values can stand only once. Results filed as inconclusive are left out. The source made the active and inactive calls. Unless noted, calls come from the whole dose curve; as a rule, active = well fitted curve in the direction sought with a large enough effect in the repeat runs; inconclusive = weak or mixed curves; inactive = no such curve, though single readings can be large; an effect the other way counts as inactive or inconclusive.

Experiments:
[1] = qHTS assay to test for compound auto fluorescence at 535 nm (green) in HEK293 cells (AID 720680)
[2] = qHTS assay to test for compound auto fluorescence at 460 nm (blue) in HEK293 cell free culture (AID 720681)
Outline: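 Blue fluorescence (Ex 405/Em 460 nm, triamterene-equivalent) was read immediately after pin transfer of compound or DMSO into medium (DMEM, 10% FBS) without cells.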

[3] = qHTS assay to test for compound auto fluorescence at 535 nm (green) in HEK293 cell free culture (AID 720682)
Outline: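 Green-channel intensity (Ex/Em 485/535 nm) was recorded from compound-treated wells containing only DMEM with 10% FBS. Fluorescein provided the equivalency standard.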

[4] = qHTS assay to test for compound auto fluorescence at 590 nm (red) in HEK293 cell free culture (AID 720683)
Outline: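 Red-channel autofluorescence of compounds in culture medium (DMEM, 10% FBS), no cells, measured at 540/590 nm. Rose Bengal sodium is the reference fluorophore for equivalence.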

[5] = qHTS assay to test for compound auto fluorescence at 590 nm (red) in HepG2 cell free culture (AID 720684)
Outline: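 Plate contents were MEM with 10% FBS plus test compound or DMSO, no cells. Fluorescence was recorded with 540 nm excitation and 590 nm emission.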

[6] = qHTS assay to test for compound auto fluorescence at 460 nm (blue) in HepG2 cell free culture (AID 720685)
Outline: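 Compound (23 nL) or DMSO pinned into cell-free MEM with 10% FBS; blue fluorescence read at 405/460 nm excitation/emission, expressed as auto-fluorescence equivalency to triamterene.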

[7] = qHTS assay to test for compound auto fluorescence at 535 nm (green) in HepG2 cell free culture (AID 720686)
[8] = qHTS assay to test for compound auto fluorescence at 460 nm (blue) in HepG2 cells (AID 720687)
Outline: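 Blue-channel autofluorescence (Ex/Em 405/460 nm, triamterene-equivalent) was measured after 1 hr compound exposure at 37 C, 5% CO2. Cells were HepG2, plated overnight at 37 C in MEM plus 10% FBS.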

[9] = qHTS assay to identify small molecule antagonists of the glucocorticoid receptor (GR) signaling pathway - cell viability counter screen (AID 720693); note: nearly all actives have a fitted effect of over 55% in size; note: potency is the fitted concentration of half-maximal effect
[10] = qHTS assay for identifying genotoxic compounds that show differential cytotoxicity against isogenic chicken DT40 cell lines with known DNA damage response pathways - wild type cell line (AID 743012); note: potency is the fitted concentration of half-maximal effect; nearly all actives have a fitted effect of over 60% in size
Outline: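 Cells (DT40 wild type, 300/well) are treated with DMSO-dissolved compounds after a ~0.5 h pre-incubation and kept 40 h at 37 C/5% CO2. Viability is then measured by CellTiter-Glo luminescence following 30 min at room temperature.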

[11] = qHTS assay for identifying genotoxic compounds that show differential cytotoxicity against isogenic chicken DT40 cell lines with known DNA damage response pathways - Rev3 mutant cell line (AID 743014); note: nearly all actives have a fitted effect of over 55% in size; note: potency is the fitted concentration of half-maximal effect
[12] = qHTS assay to identify small molecule antagonists of the androgen receptor (AR) signaling pathway - cell viability counter screen (AID 743033; note: nearly all actives have a fitted effect of over 45% in size; note: potency is the fitted concentration of half-maximal effect)
[13] = qHTS assay to identify small molecule antagonists of the androgen receptor (AR) signaling pathway using the MDA cell line - cell viability counter screen (AID 743041; note: nearly all actives have a fitted effect of over 45% in size; note: potency is the fitted concentration of half-maximal effect)
Outline: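 R1881-driven MDA-kb2 AR-luc cells, 3,000/well, were dosed with library compounds for 16 h; cell health came from CellTiter-Fluor fluorescence in the reporter wells.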

[14] = qHTS assay to identify small molecule antagonists of the thyroid receptor (TR) signaling pathway - cell viability counter screen (AID 743064); note: nearly all actives have a fitted effect of over 50% in size; note: potency is the fitted concentration of half-maximal effect
Outline: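 In rat pituitary GH3.TRE-Luc reporter cells co-exposed to compound and 1 nM T3 for 23.5 h, cytotoxicity was assessed with CellTiter-Fluor in the same wells, read by fluorescence.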

[15] = target: Glucocorticoid receptor (Homo sapiens) (UniProt P04150); experiment: qHTS assay to identify small molecule antagonists of the glucocorticoid receptor (GR) signaling pathway (AID 720692; active = well fitted inhibition curve with a large enough effect in the signal ratio in the repeat runs, not every such curve was filed as active; the % refers to the signal ratio; note: potency is the fitted concentration of half-maximal effect)
Outline: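 Cells plated, rested 4 h at 37 C/5% CO2; compounds in DMSO pin-transferred; dexamethasone added to 5 nM final; 18 h at 37 C; B/G FRET substrate added, 2 h room temperature; fluorescence measured.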

[16] = qHTS assay for identifying genotoxic compounds that show differential cytotoxicity against isogenic chicken DT40 cell lines with known DNA damage response pathways - Rad54/Ku70 mutant cell line (AID 743015); note: nearly all actives have a fitted effect of over 60% in size; note: potency is the fitted concentration of half-maximal effect
[17] = target: Androgen receptor (Homo sapiens) (UniProt P10275); experiment: qHTS assay to identify small molecule antagonists of the androgen receptor (AR) signaling pathway (AID 743035; active = well fitted inhibition curve with a large enough effect in the signal ratio in the repeat runs, not every such curve was filed as active; the % refers to the signal ratio; note: potency is the fitted concentration of half-maximal effect)
Outline: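 Antagonism is scored as loss of R1881-driven beta-lactamase reporter expression in HEK293 cells carrying the reporter under a UAS element, after 16 h co-treatment at 37C and a 2 h room-temperature FRET substrate read.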

[18] = target: Androgen receptor (Homo sapiens) (UniProt P10275); experiment: qHTS assay to identify small molecule antagonists of the androgen receptor (AR) signaling pathway using the MDA cell line (AID 743042; note: nearly all actives have a fitted effect of over 55% in size; note: potency is the fitted concentration of half-maximal effect)
Outline: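 Antagonist mode: compounds plus R1881 agonist added to MDA-kb2 AR-luc cells, incubated 16 h at 37C. Luciferase reporter luminescence quantified, with multiplexed CellTiter-Fluor readout for cell viability.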

[19] = target: Androgen receptor (Homo sapiens) (UniProt P10275); experiment: qHTS assay to identify small molecule agonists of the androgen receptor (AR) signaling pathway using the MDA cell line (AID 743040; note: nearly all actives have a fitted effect of over 20% in size)
Outline: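 After a 5 h incubation at 37C and 0% CO2, MDA-kb2 reporter cells were dosed with compounds in DMSO and kept 16 h under the same conditions. Luciferase activity was then read as luminescence with ONE-Glo.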

Measured: Potency

Glucocorticoid receptor (Homo sapiens), sequence (P04150 whole entry, looked up): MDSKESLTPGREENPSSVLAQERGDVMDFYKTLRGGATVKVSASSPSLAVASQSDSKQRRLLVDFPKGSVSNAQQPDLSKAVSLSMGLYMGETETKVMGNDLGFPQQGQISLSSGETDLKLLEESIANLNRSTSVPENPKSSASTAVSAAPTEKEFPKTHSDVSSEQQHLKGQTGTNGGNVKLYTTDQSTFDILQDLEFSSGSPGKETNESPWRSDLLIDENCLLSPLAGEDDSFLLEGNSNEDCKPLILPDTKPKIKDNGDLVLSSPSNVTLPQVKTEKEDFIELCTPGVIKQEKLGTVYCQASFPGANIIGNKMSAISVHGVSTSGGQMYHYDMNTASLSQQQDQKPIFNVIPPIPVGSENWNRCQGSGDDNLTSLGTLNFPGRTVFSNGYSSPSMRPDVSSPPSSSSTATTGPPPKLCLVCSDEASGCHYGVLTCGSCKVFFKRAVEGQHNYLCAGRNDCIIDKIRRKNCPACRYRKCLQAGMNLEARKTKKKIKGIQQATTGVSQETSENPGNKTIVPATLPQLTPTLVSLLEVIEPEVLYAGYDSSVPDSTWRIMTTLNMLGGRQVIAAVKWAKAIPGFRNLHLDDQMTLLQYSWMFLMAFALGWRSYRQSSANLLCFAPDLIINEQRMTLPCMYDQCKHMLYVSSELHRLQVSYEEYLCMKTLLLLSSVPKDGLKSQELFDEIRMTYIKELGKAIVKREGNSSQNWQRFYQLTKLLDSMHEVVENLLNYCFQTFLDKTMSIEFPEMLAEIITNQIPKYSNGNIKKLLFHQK
Androgen receptor (Homo sapiens), sequence (P10275 whole entry, looked up): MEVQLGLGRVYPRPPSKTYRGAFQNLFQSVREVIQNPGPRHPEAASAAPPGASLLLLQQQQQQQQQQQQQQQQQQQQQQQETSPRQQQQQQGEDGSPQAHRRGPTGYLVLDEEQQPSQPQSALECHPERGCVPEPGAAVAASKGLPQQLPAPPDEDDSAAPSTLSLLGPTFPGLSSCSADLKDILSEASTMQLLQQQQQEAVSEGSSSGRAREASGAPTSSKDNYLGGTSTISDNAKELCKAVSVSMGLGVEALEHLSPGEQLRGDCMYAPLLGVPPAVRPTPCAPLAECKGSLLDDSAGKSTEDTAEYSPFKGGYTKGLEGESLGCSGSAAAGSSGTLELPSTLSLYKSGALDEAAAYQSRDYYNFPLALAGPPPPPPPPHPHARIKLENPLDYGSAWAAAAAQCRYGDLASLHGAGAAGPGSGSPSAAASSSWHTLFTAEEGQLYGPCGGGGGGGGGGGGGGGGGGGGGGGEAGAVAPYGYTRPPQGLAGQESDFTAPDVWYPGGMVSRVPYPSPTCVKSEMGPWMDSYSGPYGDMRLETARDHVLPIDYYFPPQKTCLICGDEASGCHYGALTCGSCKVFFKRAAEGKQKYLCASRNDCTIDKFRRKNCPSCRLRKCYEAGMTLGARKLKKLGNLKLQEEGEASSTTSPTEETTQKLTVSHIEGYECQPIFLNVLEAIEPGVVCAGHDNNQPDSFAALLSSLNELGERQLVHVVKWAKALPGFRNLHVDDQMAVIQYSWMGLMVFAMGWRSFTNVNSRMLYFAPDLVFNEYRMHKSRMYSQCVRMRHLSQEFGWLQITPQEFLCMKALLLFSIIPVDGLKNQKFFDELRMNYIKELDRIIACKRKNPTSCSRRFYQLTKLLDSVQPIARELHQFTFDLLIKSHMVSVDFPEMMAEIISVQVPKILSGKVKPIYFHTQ

COC(=O)NCCC[Si](OC)(OC)OC
active: [10] 61.1 µM | [11] 68.6 µM
inactive: [1] | [2] | [3] | [4] | [5] | [6] | [7] | [8] | [9] | [12] | [13] | [14]

COC(=O)[C@]1(C)CCC[C@@]2(C)[C@H]1CC=C1C=C(C(C)C)CC[C@@H]12
inactive: [1] | [2] | [3] | [4] | [5] | [6] | [7] | [8] | [15] | [9] | [12] | [13]
active: [16] 61.1 µM | [14] 48.6 µM

O=C1NCCN1CCN1CCC(c2cn(-c3ccc(F)cc3)c3ccc(Cl)cc23)CC1
inactive: [1] | [2] | [3] | [4] | [5] | [6] | [7] | [8]
active: [9] 23.9 µM | [11] 1.88 µM and 2.37 µM | [16] 1.68 µM and 2.66 µM | [12] 16.9 µM and 21.3 µM | [17] 16.9 µM and 21.3 µM | [13] 13.3 µM and 21.1 µM | [18] 11.9 µM and 18.8 µM | [14] 6.68 µM

C/C=C/C(=O)Oc1c(CCCCCC(C)C)cc([N+](=O)[O-])cc1[N+](=O)[O-]
active: [15] 3.09 µM | [11] 3.44 µM | [16] 2.43 µM | [12] 7.76 µM | [13] 7.7 µM | [14] 12.2 µM
inactive: [1] | [2] | [3] | [4] | [5] | [6] | [7] | [8]

CCN(CC)CCCN(c1ccccc1)C1Cc2ccccc2C1
inactive: [1] | [2] | [3] | [4] | [5] | [6] | [7] | [8]
active: [9] 23.9 µM | [10] 0.531 µM | [11] 0.944 µM | [16] 1.5 µM | [13] 11.9 µM | [14] 2.98 µM

C[C@@H]1CC[C@H]2C(C)(C)[C@H]3C[C@@]12CC[C@@]3(C)O
inactive: [1] | [2] | [3] | [4] | [5] | [6] | [7] | [8] | [9] | [11] | [16] | [12] | [17] | [19] | [13] | [18]

Cc1nc(Nc2ncc(C(=O)Nc3c(C)cccc3Cl)s2)cc(N2CCN(CCO)CC2)n1
inactive: [1] | [2] | [3] | [4] | [5] | [6] | [7] | [8] | [9] | [12]
active: [10] 5.96 µM | [11] 9.44 µM | [16] 6.68 µM | [14] 18.8 µM

CCc1ccc(O)c(C(C)(C)C)c1
active: [10] 43.3 µM | [11] 30.6 µM | [16] 30.6 µM | [14] 54.5 µM
inactive: [1] | [2] | [3] | [4] | [5] | [6] | [7] | [8] | [15]
